# In PMC4336329 (PLoS ONE, 2015):
# Among all 310,000 compounds or so, about 14,000 (4.5%) showed an effect of 50% or more. The effect is printed as a negative number. The full list was thinned out, with strong results kept by preference.
# Molecular target: human ether-à-go-go-related gene (hERG) potassium channel (human, UniProt Q12809)
# Experiment: primary screen, population patch clamp on CHO cells stably expressing hERG; higher = less effect of the substance
# 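Further: peak tail current of the secondary pulse compared with the same well before compound.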
# human ether-à-go-go-related gene (hERG) potassium channel, sequence (Q12809 whole entry, looked up): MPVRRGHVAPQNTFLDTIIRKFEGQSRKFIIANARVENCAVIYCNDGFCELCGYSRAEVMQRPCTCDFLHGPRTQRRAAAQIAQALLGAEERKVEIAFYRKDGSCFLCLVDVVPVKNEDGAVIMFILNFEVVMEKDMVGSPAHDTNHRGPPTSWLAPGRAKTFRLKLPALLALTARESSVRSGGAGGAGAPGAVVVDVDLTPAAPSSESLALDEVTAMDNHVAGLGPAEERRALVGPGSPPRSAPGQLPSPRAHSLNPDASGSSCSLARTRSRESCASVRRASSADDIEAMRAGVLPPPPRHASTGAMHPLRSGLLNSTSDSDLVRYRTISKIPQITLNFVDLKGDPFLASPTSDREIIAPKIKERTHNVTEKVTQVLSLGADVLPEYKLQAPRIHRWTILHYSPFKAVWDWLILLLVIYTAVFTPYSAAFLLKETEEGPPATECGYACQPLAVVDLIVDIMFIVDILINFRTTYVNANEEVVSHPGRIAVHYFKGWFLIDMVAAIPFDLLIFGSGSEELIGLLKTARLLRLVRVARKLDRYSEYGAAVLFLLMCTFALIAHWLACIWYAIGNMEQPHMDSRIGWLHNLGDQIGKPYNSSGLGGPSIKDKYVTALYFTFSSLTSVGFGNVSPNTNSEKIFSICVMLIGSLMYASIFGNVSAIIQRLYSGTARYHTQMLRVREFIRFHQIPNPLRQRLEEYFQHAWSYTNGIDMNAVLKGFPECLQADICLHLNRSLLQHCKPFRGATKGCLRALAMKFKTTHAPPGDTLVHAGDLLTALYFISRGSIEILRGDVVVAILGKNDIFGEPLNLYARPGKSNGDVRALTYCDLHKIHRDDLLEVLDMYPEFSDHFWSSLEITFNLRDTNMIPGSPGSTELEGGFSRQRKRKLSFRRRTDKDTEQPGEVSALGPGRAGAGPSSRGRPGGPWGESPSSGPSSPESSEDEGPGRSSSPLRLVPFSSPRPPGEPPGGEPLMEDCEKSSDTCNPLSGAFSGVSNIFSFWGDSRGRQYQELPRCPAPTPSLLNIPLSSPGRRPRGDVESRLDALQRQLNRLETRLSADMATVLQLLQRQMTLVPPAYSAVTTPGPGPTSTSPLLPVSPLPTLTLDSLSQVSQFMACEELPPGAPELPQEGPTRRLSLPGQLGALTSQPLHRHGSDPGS
row,SMILES,"hERG current change (%, negative = inhibition) at 10uM [%]"
1,O=C1CCC(=O)N1c1ccc(NC2CCN(Cc3ccccc3)CC2)c([N+](=O)[O-])c1,2.23
2,Cc1noc(/C=C/c2nn(C)cc2Cl)c1[N+](=O)[O-],16.6
3,O=C(Nc1cccnc1)c1ccccc1-c1nc(-c2ccccc2F)no1,-16.4
4,COc1cc(/C=C2/C(=O)ON=C2C)ccc1OCc1ccccc1F,2.22
5,O=C(CNCc1ccncc1)Nc1cc(S(=O)(=O)N2CCCCC2)ccc1Cl,-63.9
6,CCn1c(SCC(=O)N2CCCCC2)nc2c1c(=O)n(C)c(=O)n2C,14.3
7,Cc1ccc2nc(SCC(=O)NCc3ccco3)[nH]c2c1,-0.695
8,O=C1CC(c2ccccc2)CC(O)=C1C=NCCN1CCN(C(=S)Nc2cccc(Cl)c2)CC1 (stereo not shown),-39.4
9,O=S(=O)(Nc1ccc(-c2ccc3nncn3n2)cc1)c1ccc(Cl)s1,-19.2
10,CSc1sc(C(=O)N2CCc3ccccc32)cc1S(=O)(=O)C(C)C,14.2
11,CCOC(=O)C1CCCN(c2c(C(=O)c3ccccc3)cnc3ccc(OC)cc23)C1 (stereo not shown),-37.5
12,Cc1noc(C)c1COc1cccc(C(=O)OC(C)C(=O)Nc2c(C)n(C)n(-c3ccccc3)c2=O)c1 (stereo not shown),4.8
13,CCOC(=O)c1c(NC(=O)c2ccco2)sc2c1CCCCC2,9.58
14,COc1ccc(CCN2CCCC(CN(C)C(=O)c3ccoc3C)C2)cc1 (stereo not shown),13.4
15,O=C(CCCN1C(=O)/C(=C/c2ccccc2Cl)SC1=S)NNC(=O)c1ccccc1Cl,29.8
16,COc1ccccc1CN1CCCCCC1.O=C(O)C(=O)O,11.5
17,Cc1nc2c(c(C)nn2-c2ccccc2)c(C)c1CCC(=O)NCCCOC(C)C,-34.7
18,COC(=O)c1ccc(C(C(=O)NCc2ccccc2)N(Cc2ccco2)C(=O)c2cnccn2)cc1 (stereo not shown),-25.4
19,O=C(c1ccc2nc(-c3ccco3)c(-c3ccco3)nc2c1)N1CCN(c2ccccc2)CC1,-15.4
20,Br.Cc1ccc(Cn2c(=N)n(CC(=O)c3ccc([N+](=O)[O-])cc3)c3ccccc32)cc1,-4.3
21,CCc1cc(CNC(=O)CC2C(=O)NCCN2Cc2ccccc2C(F)(F)F)on1 (stereo not shown),10
22,CC(C)(C)c1cc(Cl)ccc1OCCOCCN1CCCC1.O=C(O)C(=O)O,-45.8
23,CC1CCc2ccc(F)cc2N1S(=O)(=O)c1cccs1 (stereo not shown),2.36
24,C=CCn1c(SCc2ccc(C#N)cc2)nnc1-c1ccccc1,-57.8
25,Cc1ccn2cc(-c3cccc(NC(=O)C(C)C)c3)nc2c1,3.3

row,SMILES,"hERG current change (%, negative = inhibition) at 10uM [%]"
1,Cc1c(C(c2ccc(O)cc2)c2c(C)n(C)n(-c3ccccc3)c2=O)c(=O)n(-c2ccccc2)n1C,-7.93
2,CCOC(=O)C1=C(COC(=O)c2ccc([N+](=O)[O-])o2)NC(=O)NC1C (stereo not shown),-7.36
3,COc1cc(-c2nc3ccc4ccccc4c3c3c2CCC3)ccc1O,13.8
4,Cc1ccc(C)c(CN2CCCN(C(=O)Cn3ncc4c3-c3ccccc3OC4)C2)c1,-2.82
5,Cc1cc(C)cc(NC(=S)NCC2CCN(C(C)c3ccccc3)C2)c1 (stereo not shown),-63.3
6,CCOC(=O)c1ccc(NC(=O)Nc2ccon2)cc1,6.02
7,O=C(Nc1ccccc1N1CCCCC1)c1cccc(Cl)c1,13.5
8,CC(OC(=O)Cc1c(F)cccc1Cl)C(=O)NC1(C#N)CCCCC1 (stereo not shown),-22.4
9,O=C(Nc1cc(F)ccc1F)N1CCN(c2ccnc3cc(Cl)ccc23)CC1,-66.4
10,COc1ccc(-c2nnc(SCCC(=O)O)n2C)cc1OC,-6.37
11,COC(=O)c1ccc(C2NC(=O)c3c(sc(C)c3C)N2)cc1 (stereo not shown),10.7
12,COc1ccc(OCC(O)Cn2c(Nc3ccccc3)nc3c2c(=O)n(C)c(=O)n3C)cc1 (stereo not shown),2.94
13,Cc1cccc(CCNC(=O)C2CCCN(c3ncnc4c3nc3n4CCCCC3)C2)c1 (stereo not shown),-59.8
14,Oc1ccc2ccccc2c1-c1sc(Nc2ccccc2)n[n+]1-c1ccc(F)cc1.[Cl-],-0.475
15,CCOc1ccc2[nH]c3c(N4CCN(C(=O)c5ccco5)CC4)ncnc3c2c1,-58.4
16,O=C(COC(=O)C1(c2ccc(F)cc2)CCCC1)NCc1ccco1,-2.02
17,Cc1ccc(S(=O)(=O)c2nc(NN(C)C)sc2Cl)cc1,-5.48
18,O=C(NCCC1CCCCN1S(=O)(=O)c1cccs1)C(=O)Nc1ccccc1 (stereo not shown),-10.1
19,CC1CCC(NC(=O)CN2CCC(n3nnc4cc(F)ccc43)CC2)CC1 (stereo not shown),-58.4
20,CC(C)CN1CCN(Cc2ccc(C(F)(F)F)cc2)CC1CCO (stereo not shown),-56.6
21,O=C(/C=C/c1ccc(N2CCOCC2)cc1)c1ccccc1,-1.16
22,COc1ccc(OC)c(CN2CCC(CNC(=O)Nc3cccc(Cl)c3)CC2)c1,-60.8
23,CCCCCCCC1CC(/C(C)=N/NC(N)=O)OC1=O (stereo not shown),-45.3
24,CC(=O)Nc1ccccc1-c1nn[nH]n1,0.73
